BAZ2B block: inhibitors of human BAZ2B bromodomain | Q9UIF8 | AlphaScreen BAZ2B-H3K14Ac peptide displacement | Potency, µM (top dose mostly 114 µM), without a hit: at the highest dose activity change, negative = inhibition, hits mostly inhibitors | 360,000 tested, 4.4% active; further: potency means the concentration at half of the fitted maximal effect; on the % scale 0 is the no-effect control and ±100 the full control effect; nearly all actives have a fitted effect of over 60% in size
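Multi-concentration screen (max 110 uM) measuring displacement of acetylated histone H3 peptide from BAZ2B by AlphaScreen, using 50 nM protein, 50 nM peptide and 10 ug/mL streptavidin donor plus Ni-chelate acceptor beads.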
Six1-Eya2 inh: blocks human Six1 binding to Eya2. activity change, % (test concentration not listed). 360,000 tested, 0.56% active. Q15475+O00167. AID 651725. AlphaScreen GST-Six1/His-Eya2 binding, biochemical; hits give low values; in the data active means activity change below about -65%; inconclusive means mostly about -30% to -63%; further: on the % scale 0 is the no-effect control and ±100 the full control effect
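GST-Six1 + His-Eya2 (5X stock: 250/500 nM); Tris pH 8.0, 300 mM NaCl, 0.05% BSA, 0.02% Tween 20; GSH donor/Ni acceptor beads; 1 h 37 °C dark; AlphaScreen readout.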
JMJD2A Tudor: blocks the human JMJD2A Tudor domain; O75164; AlphaScreen JMJD2A-Tudor / H3K4me3 peptide binding; Potency, µM (highest dose often 114 µM), without a hit: at the top dose activity change, negative = inhibition, hits mostly inhibitors; 390,000 tested, 4.4% active; further: potency means the concentration at half of the fitted maximal effect; on the % scale 0 is the no-effect control and ±100 the full control effect; nearly all actives have a fitted effect of over 50% in size
G9a inh-1: blocks human histone lysine methyltransferase G9a; Potency, µM (titrated, usually from 102 µM), inactives show at the highest dose activity, negative = inhibition, most hits filed as inhibitors; G9a H3K9 monomethylation, AlphaScreen, 2 h; 350,000 tested, 8.8% active; Q96KQ7; further: potency means the concentration at half of the fitted maximal effect; on the % scale 0 is the no-effect control and ±100 the full control effect; nearly all actives have a fitted effect of over 75% in size
Target sequence (Q96KQ7 913-1193 limits assumed): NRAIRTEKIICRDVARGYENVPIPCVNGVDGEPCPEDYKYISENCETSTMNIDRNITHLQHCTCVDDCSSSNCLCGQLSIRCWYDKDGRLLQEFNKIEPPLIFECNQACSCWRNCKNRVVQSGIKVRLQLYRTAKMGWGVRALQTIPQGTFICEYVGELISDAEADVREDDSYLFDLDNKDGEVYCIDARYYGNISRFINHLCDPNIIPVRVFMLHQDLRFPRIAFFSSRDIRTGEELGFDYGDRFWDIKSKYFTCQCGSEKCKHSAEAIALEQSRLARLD
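Using a bead-based AlphaScreen, monomethylated H3K9 product from 2 h room-temperature reactions (G9a 20 nM, peptide 500 nM, SAM 20 uM) was detected with 0.5 ug/mL rabbit anti-H3K9me1 antibody.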
HP1b binding inh: inhibitors of HP1-beta chromodomain binding to methylated histone tails | Potency, µM (doses to about 114 µM), inactives show at the highest dose activity change, negative = inhibition, usual class: inhibitors | 390,000 tested, 0.56% active | AlphaScreen HP1-beta / biotin-H3K9me3 peptide binding; further: potency means the concentration at half of the fitted maximal effect; nearly all actives have a fitted effect of over 70% in size
Target sequence (P83916 whole entry, looked up): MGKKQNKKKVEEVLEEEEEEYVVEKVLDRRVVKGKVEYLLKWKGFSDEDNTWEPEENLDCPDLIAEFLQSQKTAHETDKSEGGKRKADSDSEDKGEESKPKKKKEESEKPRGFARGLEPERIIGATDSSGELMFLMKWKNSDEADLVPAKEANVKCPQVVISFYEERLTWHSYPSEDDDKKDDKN
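AlphaScreen: HP1-beta (50 nM) preformed 30 min with biotin-H3(1-18)K9me3 peptide (50 nM) in PBS pH 7.4, 0.01% Tween-20. Compound added for 30 min at RT, then streptavidin donor/nickel chelate acceptor beads (10 ug/mL) for 30 min.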
CtBP-E1A inh: CtBP/E1A binding inhibition; AlphaScreen GST-E1A/His-CtBP binding, 1536-well; hits give low values; activity change, % (concentration not given with the values); 340,000 tested, 0.49% active; AID 651724; in the data active means activity change below about -65%; inconclusive means mostly about -30% to -63%; further: on the % scale 0 is the no-effect control and ±100 the full control effect
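GST-E1A and His-tagged CtBP (125 nM each as 5X stock) were preincubated with pin-transferred compound for 2 h at 37 °C in the dark, then glutathione donor and nickel acceptor beads were added for 1 h before AlphaScreen reading.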
G9a inh-2: confirmation of human histone methyltransferase G9a inhibitors | shares compounds with JMJD2A Tudor | G9a H3K9 monomethylation, AlphaScreen, 2 h | Potency, µM, hits mostly inhibitors | 370 tested, 89% active; further: potency means the concentration at half of the fitted maximal effect; nearly all actives have a fitted effect of over 65% in size
RGS4 confirm: confirmation of human RGS4 inhibitors; shares compounds with JMJD2A Tudor; RGS4 GAP activity, Transcreener GDP fluorescence polarization; Potency, µM, actives largely listed as inhibitors; 25 tested, 80% active; AID 602388
Target sequence (P49798 whole entry, looked up): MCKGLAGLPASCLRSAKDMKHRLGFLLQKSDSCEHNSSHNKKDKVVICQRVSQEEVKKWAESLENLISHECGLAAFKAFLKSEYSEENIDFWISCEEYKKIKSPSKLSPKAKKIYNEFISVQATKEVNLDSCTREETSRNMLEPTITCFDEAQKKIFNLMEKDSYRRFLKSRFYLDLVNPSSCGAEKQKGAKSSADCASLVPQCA
Numbers without * were called inactive; ? = inconclusive; . = no result given; [ ] = another dose, or the depositor's remark. This is a sample that favours compounds with a hit; in the whole collection about 10% have one here. Unless noted, the call rests on the fitted dose curve; in most records, active means well fitted curve in the direction sought with a large enough effect; inconclusive means small, poorly fitted or top-dose-only effect, or another doubt; inactive means no such curve, though single readings can be large; an effect the other way counts as inactive or inconclusive.

SMILES	BAZ2B block	Six1-Eya2 inh	JMJD2A Tudor	G9a inh-1	HP1b binding inh	CtBP-E1A inh	G9a inh-2	others
COc1ccc(N2CCC(CNC(=O)Nc3ccccc3)C2)cc1 (configuration not stated)	50µM*	?	18µM*	?	45µM*	?	1*
CCN(c1ccc(NC(=O)CCc2nc3sc4c(c3c(=O)[nH]2)CCCC4)cc1)C(C)C	-33%	-21	?	2.2µM*	-21%	-7	2.2*
COc1cccc(OC)c1C(=O)N1CCN(Cc2ccccc2C(F)(F)F)CC1	20µM*	0	7.9µM*	?	?	1	4.5*
Cn1nc(C(=O)Nc2nc(-c3ccccn3)cs2)c2ccccc2c1=O	18µM*	-91*	22µM*	4.5µM*	?	-91*	.	RGS4 confirm=11*
COc1ccc(N2C(=O)CC(Sc3nccc(C)n3)C2=O)cc1 (configuration not stated)	-4%	1	11%	-6%[59 µM]	60%	5	.
CN(C)c1ccc(NC(=O)c2ccc([N+](=O)[O-])cc2Cl)cc1	-19%	-1	-13%	2µM*	-2%	-7	6.3*
CSc1nn(Cc2ccc(F)cc2)c(N(C(C)=O)C(C)=O)c1S(=O)(=O)c1ccccc1	2%	.	-10%	-27%[59 µM]	26%	.	.
CCOc1ccc(C(=O)Nc2ccc(S(=O)(=O)Nc3nc(C)cc(C)n3)cc2)cc1OC	-3%	.	-3%	26%[59 µM]	69%	.	.
COC(=O)c1cc(OC)c(OC)cc1NC(=O)c1ccc2c(c1)CCN2S(C)(=O)=O	-5%	.	-16%	1%[59 µM]	25%	.	.
O=C(CN1C(=O)N/C(=C\c2cccn2-c2cccc(C(=O)O)c2)C1=O)Nc1ccccc1F	.	.	-18%	.	.	.	.
O=C(NCc1ccccc1CN1CCCCC1)c1ccc(Cl)cc1N1CCCC1=O	3%	3	?	1µM*	34%	0	7.9*
Cn1nnc(NC(=S)NC(=O)c2cccs2)n1	?	0	3.2µM*	0.79µM*	-37%	-3	7.1*
CCCCn1c(=O)[nH]c(=O)c2c1nc(-c1ccc(C(F)(F)F)cc1)n2C	-3%	-4	-2%	8%	24%	3	.
Cc1csc(NC(=O)CSc2ccccc2F)n1	-2%	2	-16%	1%	25%	18	.
CCOc1ccc(CNc2ccc3c(c2)nc(C)n3C)cc1	-9%	-13	-35%	1.6µM*	-10%	-10	6.3*
Fc1ccc(-c2ncc3ccccn23)cc1	-13%	-7	-12%	-21%[0.501 µM]	30%	-7	.
CCC(=O)N(CC(=O)Nc1sc(C)c(C)c1C(N)=O)C1CCCC1	-11%	6	-8%	-10%[59 µM]	26%	-8	.
CC1(C)CC(=O)C(C=Nc2ccc3c(c2)OCO3)=C(O)C1	1%	-12	2%	?	11%	0	.
Oc1ccc(NCc2ccc(OCc3ccccc3)cc2)cc1	40µM*	-21	56µM*	7.9µM*	?	?	1.3*
COc1ccccc1CNC(=O)Cn1c(=O)nc(-c2ccccc2)c2ccccc21	-4%	.	7%	6%[12.7 µM]	47%	.	.
COc1cccc(C(=O)Nc2ccc(N(C)C)cc2)c1OC	50µM*	-17	56µM*	?	?	-14	7.1*
COc1cccc(NC(=O)C2CC(=O)n3cnnc3S2)c1 (configuration not stated)	?	24	18µM*	0.63µM*	-75%	0	0.18*
COc1cc(OC)c(OC)cc1/C=N/NC(=O)c1cc(-c2cccn2C)n[nH]1	-28%	-2	15%	-43%[59 µM]	28%	2	.
CC(=O)NCCOc1cccc2ccccc12	9%	-1	-8%	-41%[12.7 µM]	15%	-2	.
COc1ccc(C(C(O)C(=O)c2c[nH]c3ccccc23)N2CCN(c3ccc(OC)cc3)CC2)cc1 (configuration not stated)	61%	?	?	?	?	-25	5.6*
SMILES	BAZ2B block	Six1-Eya2 inh	JMJD2A Tudor	G9a inh-1	HP1b binding inh	CtBP-E1A inh	G9a inh-2	others
O=C(Nc1ccc(N2CCN(c3ccc(O)cc3)CC2)cc1)Oc1ccccc1	-30%	-8	-27%	0.89µM*	-4%	-1	0.2*
CC(=O)N1CCN(CCS(=O)(=O)c2cc(Cl)ccc2Cl)CC1	.	1	-3%	.	13%	6	.
COc1ccc2[nH]cc(CCNc3ncnc4ccc(-c5ccoc5)cc34)c2c1	.	.	.	-47%[0.501 µM]	.	.	.	RGS4 confirm=?
O=C(CNC(=O)c1ccc(Br)o1)Nc1ccc(N2CCCCCC2)cc1	?	?	?	2.2µM*	-11%	-2	1*
O=C(CSc1cn[nH]n1)Nc1cccc(C(=O)O)c1	-32%	22	8.9µM*	0.71µM*	18µM*	7	1.3*
Cc1ccccc1C(=O)Nc1nc2nc(C)c(C)c(=O)n2[nH]1	-25%	.	-26%	-6%[59 µM]	16%	.	.
Cn1c2ccccc2c2nnc(SCCOc3ccccc3)nc21	.	.	-4%	.	78%	.	.
CCCn1cnc2cc(NCc3ccccc3OCC)ccc21	40µM*	.	56µM*	1.8µM*	?	.	2.6*
CCCCn1cnc2cc(NCc3ccc(OCC)cc3)ccc21	22µM*	.	40µM*	2.5µM*	?	.	6.5*
COc1cc(-c2nc3ccc(C)cn3c2Nc2ccc(Cl)cc2)ccc1O	-32%	.	?	?	-16%	.	.
O=C(COc1ccccc1F)Nc1ccc(OCc2cc(=O)n3ccccc3n2)cc1	-5%	.	5%	-2%[59 µM]	5%[57 µM]	.	.
CN(C)c1ccc(NC(=O)Nc2cccc3ccccc23)cc1	?	-18	-15%[11.4 µM]	2.8µM*	-14%	-10	1.1*
CC(C)C(NS(=O)(=O)c1ccc2c(c1)oc(=O)n2C)C(=O)N1CCN(c2cccc(Cl)c2)CC1 (configuration not stated)	6%	.	-12%	11%[59 µM]	46%	.	.
COc1ccc(Br)cc1CNC(=O)CCc1cn(Cc2ccc(C)cc2)c2ccccc12	-17%	.	-2%	-19%[59 µM]	37%	.	.
O=C(/C=C/c1ccccc1)Nc1ccc(N2CCCCC2)cc1	-31%	-4	-18%	2.8µM*	-8%	9	2.2*
